Screens as filed in PubChem BioAssay.
Sampled rows, rich in hits. Any-hit rate of the full collection: about 3.5%.
GPR151 activ: activates the human receptor GPR151; Q8TDV0; PathHunter beta-arrestin GPR151 cells, luminescence; activation, % at 11.2 µM; 1% of 650,000 active; AID 1508602; in the data active = activation above about 4.9%;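 also: 0% = median of compound wells and 100% = cells with positive control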
Target sequence (Q8TDV0 whole entry, looked up): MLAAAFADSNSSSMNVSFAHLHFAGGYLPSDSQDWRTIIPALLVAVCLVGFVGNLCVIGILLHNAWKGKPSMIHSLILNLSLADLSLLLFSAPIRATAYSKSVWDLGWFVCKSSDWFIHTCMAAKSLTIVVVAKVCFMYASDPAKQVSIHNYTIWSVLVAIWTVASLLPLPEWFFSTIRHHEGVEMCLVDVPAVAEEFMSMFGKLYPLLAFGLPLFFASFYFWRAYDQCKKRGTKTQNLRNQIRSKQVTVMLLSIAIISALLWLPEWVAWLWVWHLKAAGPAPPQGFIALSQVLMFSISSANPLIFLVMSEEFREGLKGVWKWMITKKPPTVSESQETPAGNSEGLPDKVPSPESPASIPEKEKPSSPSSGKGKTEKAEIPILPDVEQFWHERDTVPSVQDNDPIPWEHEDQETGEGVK
TEAD-YAP block: TEAD-YAP interaction inhibition. inhibition, % at 9.12 µM. 1.4% of 640,000 active. HEK-TIYL cells, TEAD-Gal4/YAP UAS-luciferase luminescence. AID 1259422; in the data active = inhibition above about 32%;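 also: 0% = median of test compound wells and 100% = reference inhibitor wells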
MITF inh: blocks human microphthalmia-associated transcription factor; 0.91% of 650,000 active; AID 1259374; O75030; inhibition, % at 2.6 µM; AlphaScreen MITF homodimerization, bead proximity signal; in the data active = inhibition above about 50%;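 also: 0% = vehicle wells with protein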
FBW7 act: activators of human E3 ligase FBW7 | AlphaScreen FBW7–phospho-cyclin E peptide binding, activator screen | 0.13% of 650,000 active | normalized activity (activation), % at 26.1 µM | Q969H0 | AID 1259310; in the data active = normalized activity above about 1.9%;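 also: purified mutant Fbw7 with reduced substrate affinity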
An asterisk follows results filed as active.

SMILES	GPR151 activ	TEAD-YAP block	MITF inh	FBW7 act
CCCCCNC(CC(=O)Nc1ccc(C(=O)OCC)cc1)C(=O)O (stereo not given)	0	4	-6	0
COc1ccc(C2Nc3ccccc3C(=O)N2c2ccc(C)cc2)cc1 (stereo not given)	-1	-66	10	0
CCOC(=O)c1cccc(NC(=O)C(CCSC)NC(=O)C2CCC(C)CC2)c1 (stereo not given)	0	-5	-5	0
Cc1nnn(-c2nonc2N)c1C(=O)NN	0	0	-4	0
Cc1ccc2c(c1C)NC(C(=O)O)C1CC=CC21 (stereo not given)	-1	-15	65*	-1
Cc1cc(N2CCCCC2)nc(NCc2ccccc2)n1	2	48*	-11	0
COc1ccc(C(=O)NCc2ccc(S(N)(=O)=O)cc2)cc1OC	1	0	12	2.4*
O=C(Nc1ccc2scnc2c1)c1ccc2ccccc2c1	-5	66*	6	0
CC(C)(c1ccccc1)c1ccc(OCCCNCCN)cc1	1	9	-2	0
O=C(Nc1cc(=O)[nH]c(=O)[nH]1)c1cc(Cl)ccc1Cl	1	52*	7	0
CNC(=O)c1ccccc1Nc1cc(Nc2ccccn2)ncc1C(F)(F)F	0	83*	-8	0
CCOC(=O)CSC1=C(C#N)C(c2ccccc2F)CC(=O)N1 (stereo not given)	1	48*	14	0
CN(C)c1ccc(C(CNS(=O)(=O)c2cccs2)N2CCc3ccccc3C2)cc1 (stereo not given)	1	-6	4	0
COc1ccc(N2CCN(C(C)CC(=O)O)CC2)cc1 (stereo not given)	0	-7	72*	0
CC(C)Oc1ccccc1OCCCCn1cncn1	0	-5	-11	1
CC(C)c1ccc2oc(-c3ccc(N)cc3)nc2c1	-1	80*	0	0
COC(=O)CCC(=O)NC(=S)Nc1sc(C)c(C)c1C(N)=O	2	52*	-10	0
O=C(Nc1cccc(C(F)(F)F)c1)c1ccc(Cl)c([N+](=O)[O-])c1	-1	62*	4	0
Cc1oc(-c2ccc(Cl)cc2)nc1CS(=O)CC(=O)NC(C)c1ccccc1 (stereo not given)	-1	-7	15	1
COc1ccc(NC(=O)c2cc3ccc(O)cc3oc2=Nc2ccc(C(=O)O)cc2)cc1	-4	36*	6	0
Nc1nccc(-c2ccc3nc(C4COc5ccc(C(=O)NCCc6cccs6)cc5C4)[nH]c3c2)n1 (stereo not given)	-1	20	-8	24*
COC1(OC)N=C(N)C2(C#N)C(c3cccc(OCc4ccccc4)c3)C12C#N (stereo not given)	-1	-3	35	0
CC(C)(C)n1ncc2c(=O)n(CC(=O)OCc3ccccc3)cnc21	-1	82*	0	0
COc1ccc(-n2nnc3c(N4CCN(C(=O)OCc5ccccc5)CC4)ncnc32)cc1	0	-3	-3	0
O=C1C=CC(=NS(=O)(=O)c2cccc(C(=O)O)c2)C=C1	-1	-2	64*	0
SMILES	GPR151 activ	TEAD-YAP block	MITF inh	FBW7 act
O=C1N[C@H](Cc2ccccc2)C(=O)N2CCN(C(=O)c3ccccc3)C[C@H]12	0	5	3	0
Nc1nccc(-c2ccc3nc(C4COc5ccc(C(=O)NC6CCCC6)cc5C4)[nH]c3c2)n1 (stereo not given)	2	-2	14	2.4*
COc1ccc(CN(C)CCN(C)C)cc1OC	0	-7	16	0
CNC(=O)/C(C#N)=C/c1c(Oc2cccc(C)c2C)nc2c(C)cccn2c1=O	0	35*	8	0
Oc1c(C(Nc2nccs2)c2ccco2)ccc2cccnc12 (stereo not given)	1	6	20	0
CN1CC(=O)N2CCN(C(=O)c3cc(Cl)cc(Cl)c3)C[C@@H]2C1=O	1	13	30	0
NC(=O)c1ccccc1Nc1nccc(-c2ccccc2)n1	-2	40*	12	0
CN(C)c1ccc(/C=C/c2cc[n+](C)c3ccccc23)cc1	-2	92*	50	-1
CCOc1ccc(S(=O)(=O)N2c3ccc(F)cc3CCC2C)c2cccnc12 (stereo not given)	0	50*	2	0
CN1CCN(CCCCOc2ccccc2C=O)CC1	0	3	16	0
COc1cccc(C2=CC(c3cc(OC)ccc3OC)n3nnnc3N2)c1 (stereo not given)	-2	50*	10	0
COCC(C)NC(=O)c1ccc([N+](=O)[O-])c(C)c1 (stereo not given)	0	-5	10	0
CCn1c(=C2C(=O)NC(=O)NC2=O)c2cccc3cccc1c32	-1	15	61*	-1
CC1=C(C(N)=O)C(c2ccc(Cl)cc2Cl)NC(=O)N1 (stereo not given)	-1	4	15	0
C=CCOc1ccccc1CNc1cccc(C(=O)O)c1	-2	2	17	0
N#Cc1ccc(C(=O)OCc2ccc([N+](=O)[O-])cc2)cc1	3	8	-6	0
COc1ccc(NC(=S)c2ccccn2)cc1	-11	60*	2	0
c1ccc(-c2nc(NC3CCCCC3)cc(-c3ccncc3)n2)nc1	-1	36*	1	-1
COc1cc(CNc2ccc3ncc(-c4cccc(N(C)C)c4)n3n2)cc(OC)c1OC	0	50*	19	-1
COc1ccccc1C(=O)N/N=C/c1ccc([N+](=O)[O-])s1	-1	49*	0	0
COc1ccc(-c2cn3cc(C)ccc3n2)cc1F	-6	68*	1	0
Cc1ccc(C(C)(C)C)c(OCC(=O)Nc2nccs2)c1	-1	50*	11	0
O=C(Nc1ccc2c(c1)Nc1ccccc1CC2)c1ccccc1	-1	-14	8	0
CCOc1cc(/C=C2\SC(N3CCOCC3)=NC2=O)ccc1O	0	0	9	0
CCC(CO)Nc1ccc2ncc(-c3ccc(C)cc3)n2n1 (stereo not given)	0	24	14	0
SMILES	GPR151 activ	TEAD-YAP block	MITF inh	FBW7 act
COC(=O)CCC(=O)Nc1ccc(Cl)cc1	0	4	5	1
CN(C)CC(=O)Nc1cccc(CN(C(=O)c2nc3ccc(-c4cn[nH]c4)cc3s2)C2CC2)c1	0	0	-4	-1
CCOC(=O)c1ccc(NC(=O)c2ccc3c(c2)OCCO3)cc1	0	35*	6	0
COc1cccc(C2=CC(c3cccc(OC)c3)n3nnnc3N2)c1 (stereo not given)	1	56*	-3	0
CCCCC(=O)Nc1c(-c2cccs2)nc2ccccn12	1	1	-1	0
CNc1cc(F)cc(-c2ccnc(Nc3ccc(-n4nc(C)nc4C)cc3)n2)c1	-2	59*	31	0
CC(=O)c1ccc(N2CCN(Cc3ccc(C)s3)CC2)cc1	1	-1	36	0
COc1cc(Nc2nc3ccc(C)cc3n3cnnc23)cc(OC)c1OC	1	34*	20	0
Cc1nc(C)n(-c2ccc(Nc3cc(-c4nn(-c5ccc(C#N)cc5)cc4-c4ccccc4)ccn3)cc2)n1	-2	42*	18	1
C=CCn1c(COc2ccccc2C)n[nH]c1=S	-1	9	8	1
Cc1cc(C)n2c(SCCNCCO)nnc2n1	1	5	27	0
